Legend:
Experiment in all cases: log2 ratio of Biotin-Ahx-Ub-VS probe labelling (fragment/DMSO); higher = less target engagement (more negative = stronger competition), active = hit call of the paper (q ≤ 0.05, log2 ratio ≤ -1)
Conditions in all cases: compound concentration: 200 uM; treatment time: 3 h
USP19 = target: T1, USP19 (UniProt O94966)
T1 sequence (whole entry): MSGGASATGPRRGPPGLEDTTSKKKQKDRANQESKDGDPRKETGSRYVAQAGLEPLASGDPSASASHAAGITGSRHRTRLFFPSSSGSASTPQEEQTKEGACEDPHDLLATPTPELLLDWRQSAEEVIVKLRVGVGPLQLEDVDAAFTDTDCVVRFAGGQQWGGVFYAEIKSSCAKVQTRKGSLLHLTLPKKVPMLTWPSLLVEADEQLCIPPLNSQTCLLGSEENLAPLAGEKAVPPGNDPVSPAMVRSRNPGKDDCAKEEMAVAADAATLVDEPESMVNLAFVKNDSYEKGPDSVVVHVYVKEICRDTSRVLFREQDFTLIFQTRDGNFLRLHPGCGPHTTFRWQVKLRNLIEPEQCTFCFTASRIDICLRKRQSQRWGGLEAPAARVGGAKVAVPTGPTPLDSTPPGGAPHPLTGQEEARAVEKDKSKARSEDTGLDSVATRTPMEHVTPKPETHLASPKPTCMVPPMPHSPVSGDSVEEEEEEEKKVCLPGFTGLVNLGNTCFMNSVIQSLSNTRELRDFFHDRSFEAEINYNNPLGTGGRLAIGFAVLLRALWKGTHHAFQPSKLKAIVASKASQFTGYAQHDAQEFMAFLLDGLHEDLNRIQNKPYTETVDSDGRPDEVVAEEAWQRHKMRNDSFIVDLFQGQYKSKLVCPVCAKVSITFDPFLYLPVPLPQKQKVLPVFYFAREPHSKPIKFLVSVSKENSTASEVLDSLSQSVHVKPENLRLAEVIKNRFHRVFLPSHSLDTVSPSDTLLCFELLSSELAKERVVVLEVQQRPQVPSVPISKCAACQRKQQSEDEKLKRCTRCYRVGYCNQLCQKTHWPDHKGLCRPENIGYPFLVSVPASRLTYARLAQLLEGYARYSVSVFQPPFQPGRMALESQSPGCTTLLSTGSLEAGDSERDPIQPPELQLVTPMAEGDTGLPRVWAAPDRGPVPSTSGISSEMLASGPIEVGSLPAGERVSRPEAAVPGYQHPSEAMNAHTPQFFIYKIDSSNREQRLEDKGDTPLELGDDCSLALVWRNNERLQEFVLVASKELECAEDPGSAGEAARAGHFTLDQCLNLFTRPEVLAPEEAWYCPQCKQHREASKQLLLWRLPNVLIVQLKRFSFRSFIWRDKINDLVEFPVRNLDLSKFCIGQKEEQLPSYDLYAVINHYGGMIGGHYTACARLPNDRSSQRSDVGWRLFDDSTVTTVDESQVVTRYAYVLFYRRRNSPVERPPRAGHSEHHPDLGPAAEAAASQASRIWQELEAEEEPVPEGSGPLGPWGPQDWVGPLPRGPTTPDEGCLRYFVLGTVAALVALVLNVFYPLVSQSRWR
In short: (§1)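 Labelled DUBs from HEK293T lysate were NeutrAvidin-enriched, digested with LysC and trypsin, and run by diaPASEF LC-MS/MS. Before that, each 495 µg sample in Tris/CHAPS/IGEPAL buffer with protease inhibitors was treated in triplicate with fragment at 200 µM or vehicle for 3 h, then with Biotin-Ahx-Ub-VS at 0.5 µM final for 1 h. Values are average log2 ratios of fragment over vehicle by unpaired t-test, based on global-median-normalised Spectronaut label-free quantities from proteins with ≥2 unique peptides.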

USP22 = target: T2, USP22 (UniProt Q9UPT9)
T2 sequence (whole entry): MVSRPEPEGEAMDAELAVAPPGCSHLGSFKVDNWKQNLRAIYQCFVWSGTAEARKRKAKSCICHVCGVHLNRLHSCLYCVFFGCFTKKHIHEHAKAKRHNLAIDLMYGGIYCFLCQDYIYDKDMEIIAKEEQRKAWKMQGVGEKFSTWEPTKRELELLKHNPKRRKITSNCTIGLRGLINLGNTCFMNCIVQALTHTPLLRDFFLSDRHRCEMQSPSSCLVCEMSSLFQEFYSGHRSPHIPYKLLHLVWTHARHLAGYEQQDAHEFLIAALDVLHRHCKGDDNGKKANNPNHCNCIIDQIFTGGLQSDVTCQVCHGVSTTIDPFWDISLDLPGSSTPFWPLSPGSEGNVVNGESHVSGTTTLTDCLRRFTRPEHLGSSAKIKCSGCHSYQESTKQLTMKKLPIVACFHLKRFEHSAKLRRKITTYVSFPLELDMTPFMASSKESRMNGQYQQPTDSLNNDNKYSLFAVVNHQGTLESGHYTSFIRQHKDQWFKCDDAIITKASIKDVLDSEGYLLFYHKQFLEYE
In short: as §1

USP24 = USP24 (UniProt Q9UPU5)
In short: as §1

USP25 = target: T3, USP25 (UniProt Q9UHP3)
T3 sequence (whole entry): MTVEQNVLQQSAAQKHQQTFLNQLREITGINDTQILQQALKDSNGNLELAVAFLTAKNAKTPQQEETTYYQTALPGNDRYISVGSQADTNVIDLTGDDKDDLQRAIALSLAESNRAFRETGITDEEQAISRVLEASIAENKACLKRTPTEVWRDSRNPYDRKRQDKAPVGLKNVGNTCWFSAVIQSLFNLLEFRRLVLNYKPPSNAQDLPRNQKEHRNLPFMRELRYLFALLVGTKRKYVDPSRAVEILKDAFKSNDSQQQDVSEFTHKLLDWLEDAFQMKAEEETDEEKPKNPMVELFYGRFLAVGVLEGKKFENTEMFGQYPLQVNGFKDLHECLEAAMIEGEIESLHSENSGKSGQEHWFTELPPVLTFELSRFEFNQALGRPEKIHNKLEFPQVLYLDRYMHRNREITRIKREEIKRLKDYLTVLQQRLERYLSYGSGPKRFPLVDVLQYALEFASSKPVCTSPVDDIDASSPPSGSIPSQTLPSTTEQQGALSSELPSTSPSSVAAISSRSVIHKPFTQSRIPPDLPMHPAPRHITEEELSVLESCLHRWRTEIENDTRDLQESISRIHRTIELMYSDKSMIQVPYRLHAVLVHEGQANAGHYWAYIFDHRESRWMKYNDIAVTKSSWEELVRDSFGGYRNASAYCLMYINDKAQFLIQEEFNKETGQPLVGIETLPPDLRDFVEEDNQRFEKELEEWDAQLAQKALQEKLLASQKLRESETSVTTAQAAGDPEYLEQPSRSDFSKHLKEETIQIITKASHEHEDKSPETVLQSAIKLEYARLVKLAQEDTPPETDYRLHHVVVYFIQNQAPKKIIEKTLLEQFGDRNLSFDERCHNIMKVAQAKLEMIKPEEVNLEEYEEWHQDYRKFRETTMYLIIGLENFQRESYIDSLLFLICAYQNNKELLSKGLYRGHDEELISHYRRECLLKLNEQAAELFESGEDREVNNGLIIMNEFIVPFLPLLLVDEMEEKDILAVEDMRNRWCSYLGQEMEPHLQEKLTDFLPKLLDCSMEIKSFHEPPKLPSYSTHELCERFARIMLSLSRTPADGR
In short: as §1

USP28 = target: T4, USP28 (UniProt Q96RU2)
T4 sequence (whole entry): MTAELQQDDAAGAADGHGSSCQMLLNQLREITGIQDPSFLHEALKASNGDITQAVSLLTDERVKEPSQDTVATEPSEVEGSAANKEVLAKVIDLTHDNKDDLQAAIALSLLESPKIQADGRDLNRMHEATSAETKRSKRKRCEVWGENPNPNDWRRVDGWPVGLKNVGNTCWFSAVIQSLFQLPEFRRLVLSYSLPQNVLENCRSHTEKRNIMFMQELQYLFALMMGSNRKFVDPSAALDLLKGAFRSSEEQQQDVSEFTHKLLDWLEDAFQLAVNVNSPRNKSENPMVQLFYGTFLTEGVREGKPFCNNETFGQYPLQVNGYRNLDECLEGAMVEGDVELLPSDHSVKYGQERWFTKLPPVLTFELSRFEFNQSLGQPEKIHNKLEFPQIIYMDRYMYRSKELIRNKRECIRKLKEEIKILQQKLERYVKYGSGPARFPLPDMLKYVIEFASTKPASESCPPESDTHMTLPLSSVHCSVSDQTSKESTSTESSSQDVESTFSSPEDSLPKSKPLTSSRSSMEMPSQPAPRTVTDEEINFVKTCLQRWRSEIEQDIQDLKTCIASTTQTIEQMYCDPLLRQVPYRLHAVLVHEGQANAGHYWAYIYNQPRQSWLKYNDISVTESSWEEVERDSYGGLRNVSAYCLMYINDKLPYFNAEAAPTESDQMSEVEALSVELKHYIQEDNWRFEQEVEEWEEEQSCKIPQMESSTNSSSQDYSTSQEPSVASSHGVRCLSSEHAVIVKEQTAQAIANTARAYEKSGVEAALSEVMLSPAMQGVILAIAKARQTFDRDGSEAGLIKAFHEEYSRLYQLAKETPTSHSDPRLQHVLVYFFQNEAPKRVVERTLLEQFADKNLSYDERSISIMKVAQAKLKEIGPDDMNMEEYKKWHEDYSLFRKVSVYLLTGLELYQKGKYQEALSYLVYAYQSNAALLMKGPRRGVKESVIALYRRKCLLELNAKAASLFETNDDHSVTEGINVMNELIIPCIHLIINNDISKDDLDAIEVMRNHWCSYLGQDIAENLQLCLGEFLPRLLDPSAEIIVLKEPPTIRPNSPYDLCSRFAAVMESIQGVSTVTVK
In short: as §1

Measured: log2 ratio of Biotin-Ahx-Ub-VS probe labelling

USP24, sequence (Q9UPU5 whole entry): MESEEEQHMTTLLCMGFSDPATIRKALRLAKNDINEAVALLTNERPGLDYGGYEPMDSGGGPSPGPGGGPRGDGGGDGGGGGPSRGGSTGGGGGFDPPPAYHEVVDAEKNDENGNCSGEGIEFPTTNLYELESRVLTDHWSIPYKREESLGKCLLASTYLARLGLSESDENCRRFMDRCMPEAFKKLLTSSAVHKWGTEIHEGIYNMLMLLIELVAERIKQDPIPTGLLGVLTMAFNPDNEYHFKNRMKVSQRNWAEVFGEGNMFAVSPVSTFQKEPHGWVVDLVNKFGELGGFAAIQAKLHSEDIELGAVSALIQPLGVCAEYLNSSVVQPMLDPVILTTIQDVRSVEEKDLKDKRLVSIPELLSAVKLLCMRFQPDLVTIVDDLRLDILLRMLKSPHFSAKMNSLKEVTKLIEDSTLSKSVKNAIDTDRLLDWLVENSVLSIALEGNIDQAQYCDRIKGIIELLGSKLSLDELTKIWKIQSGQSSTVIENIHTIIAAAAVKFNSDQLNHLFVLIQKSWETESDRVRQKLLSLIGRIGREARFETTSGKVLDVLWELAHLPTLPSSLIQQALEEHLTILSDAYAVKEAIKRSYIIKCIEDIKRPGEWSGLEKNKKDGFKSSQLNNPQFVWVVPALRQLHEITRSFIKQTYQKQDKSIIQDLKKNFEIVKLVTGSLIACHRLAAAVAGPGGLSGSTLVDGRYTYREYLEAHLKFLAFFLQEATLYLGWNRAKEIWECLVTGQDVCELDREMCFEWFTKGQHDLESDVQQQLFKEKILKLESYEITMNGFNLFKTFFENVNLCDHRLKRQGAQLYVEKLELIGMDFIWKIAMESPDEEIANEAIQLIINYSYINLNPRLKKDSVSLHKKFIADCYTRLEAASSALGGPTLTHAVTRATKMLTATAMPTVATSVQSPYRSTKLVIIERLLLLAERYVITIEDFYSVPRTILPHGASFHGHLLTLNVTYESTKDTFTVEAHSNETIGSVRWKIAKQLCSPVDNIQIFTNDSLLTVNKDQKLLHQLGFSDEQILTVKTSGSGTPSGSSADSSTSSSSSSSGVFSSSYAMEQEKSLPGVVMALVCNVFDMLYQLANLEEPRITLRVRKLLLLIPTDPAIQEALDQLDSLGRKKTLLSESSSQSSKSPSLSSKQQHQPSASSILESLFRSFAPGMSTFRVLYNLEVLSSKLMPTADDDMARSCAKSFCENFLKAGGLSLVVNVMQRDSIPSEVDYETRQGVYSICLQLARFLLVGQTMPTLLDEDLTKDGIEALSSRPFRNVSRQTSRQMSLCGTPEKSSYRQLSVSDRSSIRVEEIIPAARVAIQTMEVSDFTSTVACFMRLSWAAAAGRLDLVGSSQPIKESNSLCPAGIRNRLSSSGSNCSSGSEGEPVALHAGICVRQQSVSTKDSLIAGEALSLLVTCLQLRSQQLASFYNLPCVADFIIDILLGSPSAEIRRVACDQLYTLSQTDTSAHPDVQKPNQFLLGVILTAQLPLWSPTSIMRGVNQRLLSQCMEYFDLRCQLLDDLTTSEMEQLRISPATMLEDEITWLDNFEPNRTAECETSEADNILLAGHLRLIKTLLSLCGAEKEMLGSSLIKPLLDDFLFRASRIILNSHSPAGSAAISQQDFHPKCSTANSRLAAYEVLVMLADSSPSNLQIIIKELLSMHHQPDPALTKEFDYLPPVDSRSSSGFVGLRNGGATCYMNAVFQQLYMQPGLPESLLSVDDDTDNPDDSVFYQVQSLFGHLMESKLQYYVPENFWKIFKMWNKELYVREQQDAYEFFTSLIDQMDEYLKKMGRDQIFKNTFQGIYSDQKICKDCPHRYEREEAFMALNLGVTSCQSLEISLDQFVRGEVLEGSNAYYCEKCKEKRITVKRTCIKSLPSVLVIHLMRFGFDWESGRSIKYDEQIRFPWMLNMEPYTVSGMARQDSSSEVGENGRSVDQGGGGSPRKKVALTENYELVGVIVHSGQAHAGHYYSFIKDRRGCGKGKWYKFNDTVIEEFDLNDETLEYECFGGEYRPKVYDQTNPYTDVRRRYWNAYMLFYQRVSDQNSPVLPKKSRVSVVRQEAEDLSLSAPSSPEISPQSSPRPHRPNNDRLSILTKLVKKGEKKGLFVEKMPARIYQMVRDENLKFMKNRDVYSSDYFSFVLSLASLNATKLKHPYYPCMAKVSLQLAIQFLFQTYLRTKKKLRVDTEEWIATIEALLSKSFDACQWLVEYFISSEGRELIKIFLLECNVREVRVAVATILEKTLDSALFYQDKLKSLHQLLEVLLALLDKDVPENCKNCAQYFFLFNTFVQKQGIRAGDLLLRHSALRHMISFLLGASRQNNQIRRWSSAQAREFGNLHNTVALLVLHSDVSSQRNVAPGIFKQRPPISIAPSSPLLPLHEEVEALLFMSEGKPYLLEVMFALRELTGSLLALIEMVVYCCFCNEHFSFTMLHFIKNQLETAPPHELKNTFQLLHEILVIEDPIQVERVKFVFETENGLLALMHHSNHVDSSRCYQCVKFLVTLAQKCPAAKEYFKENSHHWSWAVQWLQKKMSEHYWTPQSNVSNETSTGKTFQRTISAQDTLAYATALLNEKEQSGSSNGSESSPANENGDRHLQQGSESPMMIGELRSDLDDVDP

CC(c1ccccc1)N(C)C(=O)CCl (stereo not given)
inactive: USP19 -0.444 | USP22 0.102 | USP24 -0.45 | USP25 -0.472 | USP28 -0.526
